Source: PMC3795721, “Screening for Protein-DNA Interactions by Automatable DNA-Protein Interaction ELISA”

What follows are sequences tested against AT4G31550 (Arabidopsis thaliana, UniProt Q9SV15 228-325) (assay: DPI-ELISA; DPI-ELISA, streptavidin 384-well plate, 1-2 pmol biotinylated dsDNA per well, crude native E. coli extract, anti-His detection; buffer as in Brand et al. [46],; high values mean tight binding). Conditions: tags: C-terminal His (pET-DEST42); label: 5' biotin on forward strand; dsDNA, one strand shown.
Chain of AT4G31550 (Q9SV15 228-325): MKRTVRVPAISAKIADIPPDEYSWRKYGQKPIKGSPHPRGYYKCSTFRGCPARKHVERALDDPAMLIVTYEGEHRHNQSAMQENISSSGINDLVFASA

Row | Sequence | binding signal [absorbance]
1 | AAAAAATAGTACCGCTAATGGCTGACAAAA | 0.605 ± 0.12
2 | AAAAAATTGCATTCCACCCTTAGGTTAAAA | 0.495 ± 0.106
3 | AAAAAAGGTTTAGCCCATGCCTGTGCAAAA | 0.645 ± 0.12
4 | AAAAAAGCCGTGGGTGATGGTCACAGAAAA | 0.56 ± 0.113
5 | AAAAAATAAGTAACCGAACGAAACTCAAAA | 0.75 ± 0.269
6 | AAAAAACGGTCGCGATCGTTAATGATAAAA | 0.75 ± 0.17
7 | AAAAAATAGCGACTTCGACTCTCAGTAAAA | 0.76 ± 0.0707
8 | AAAAAAGCTCCCGTCTCTTAGTTCTAAAAA | 0.695 ± 0.12
9 | AAAAAAATCTTTGCGTCGAGATTCTTAAAA | 0.59 ± 0.0707
10 | AAAAAAGATGATTAGTAATTGCGGAAAAAA | 0.75 ± 0.0849
11 | AAAAAACTTGCTCCTCCGTTTTACTCAAAA | 0.775 ± 0.276
12 | AAAAAATGAGAGAATTTCCGGTTCAGAAAA | 0.575 ± 0.0495
13 | AAAAAAGTTTCCTACTTGTGTCTGTGAAAA | 0.53 ± 0.0849
14 | AAAAAAGTCATTATAACCCAAACTCTAAAA | 0.5 ± 0.113
15 | AAAAAAATCCATATTATTGCTACCCGAAAA | 0.595 ± 0.0636
16 | AAAAAAGGGCCCACTATCGACGTCAAAA | 0.605 ± 0.134
17 | AAAAAACACAGCATTAGGCTATCGGTAAAA | 0.655 ± 0.134
18 | AAAAAACCGAGTGTTGCCAGTTGCAGAAAA | 0.655 ± 0.0919
19 | AAAAAACAACTTGGAGGATTTACAGCAAAA | 0.73 ± 0.141

Row | Sequence | binding signal [absorbance]
20 | AAAAAATGTCGGCTGTTAGGATATCGAAAA | 0.625 ± 0.0495
21 | AAAAAAGGGTCGCTGTGAGCTCATGAAAAA | 0.575 ± 0.12
22 | AAAAAAAGTAGTTACTGCGAAAGTCTAAAA | 0.675 ± 0.0778
23 | AAAAAAACTCACGGCGTCACTATGGTAAAA | 0.585 ± 0.12
24 | AAAAAAAAGCGTTACATCATATGGAAAAAA | 0.56 ± 0.0566
25 | AAAAAATATCCTATTCTAATTTATATAAAA | 0.55 ± 0.113
26 | AAAAAACCACCCAGTCTGTTTCTACTAAAA | 0.54 ± 0.141
27 | AAAAAATGGAAAGACCTATACCGGTCAAAA | 1.09 ± 0.17
28 | AAAAAAGCGGTAGATGCGCAACTGTGAAAA | 0.6 ± 0.127
29 | AAAAAAGTACATGCGTAGATAATGTTAAAA | 0.59 ± 0.127
30 | AAAAAATCCATTCTTCGCGTTTATCCAAAA | 0.53 ± 0.0849
31 | AAAAAACGTTGAACCTGGGCCTCAACAAAA | 1.39 ± 0.191
32 | AAAAAATGCCGAGACCCCATGCCGGCAAAA | 0.51 ± 0.099
33 | AAAAAATACTCTTCCTCGTTCTTGGTAAAA | 0.57 ± 0.127
34 | AAAAAACTACCTCTACTCTAGCCTTAAAAA | 0.515 ± 0.0495
35 | AAAAAATAATTACAAGTCGGCTCCACAAAA | 0.69 ± 0.0707
36 | AAAAAATGCAACGCTCCTTTCCCGCTAAAA | 0.535 ± 0.106
37 | AAAAAACTGCTTGCCCCTGTCTCCATAAAA | 0.67 ± 0.17
38 | AAAAAATCGCGTCCGTGCTCAATCCAAAAA | 0.48 ± 0.0566
